{"source": "PubChem BioAssay (NCI)", "note": "“And” between values parts separate entries of the source, which are not always exact repeats. Equal entries are not always repeated. The panel holds about 83,000 compounds, 20% with a hit somewhere; the sample as a whole holds those more often.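 96-well plates, one dose, 48 hours. Percent growth reported; active if below 10.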 The source made the active and inactive calls.", "data": [{"test_system": "MDA-MB-468 breast", "test": "NCI-60 one-dose screen, 48 h (100 = growth as untreated, 0 = no growth, -100 = all killed)", "settings": "10 µM unless noted", "values": [{"smiles": "COc1ccc(C2=NN(C(C)=O)C(c3c(C)nn(-c4ccccc4)c3N3CCOCC3)C2)cc1", "note": "(stereo unspecified)", "growth": "92.6% (inactive)"}, {"smiles": "NC(C(=O)O)C(O)c1ccc(OCc2ccccc2)c(OCc2ccccc2)c1", "note": "(stereo unspecified)", "growth": "104% (inactive)"}, {"smiles": "O=C(Nc1ccc(N=Cc2c(O)[nH]c3ccccc23)cc1)Nc1ccc(S(=O)(=O)Nc2ncccn2)cc1", "growth": "116% (inactive)"}, {"smiles": "Cc1ccc(C(=O)Nc2cccc(C#Cc3cccc4[nH]nc(N)c34)c2)cc1C(F)(F)F", "growth": "95.6% (inactive)"}, {"smiles": "C=C(C)[C@@H]1CC[C@]2(C(=O)O)CC[C@]3(C)[C@H](CC[C@@H]4[C@@]5(C)C[C@@H](CC#Cc6ccc(C(C)=O)s6)[C@H](O)C(C)(C)[C@@H]5CC[C@]43C)[C@@H]12", "growth": "63.4% (inactive)"}, {"smiles": "C=CC(=O)Nc1cc(Nc2nccc(-c3cn(C)c4ccccc34)n2)c(OC)cc1N(C)CCN(C)C", "growth": "-74.1% (active)"}, {"smiles": "COc1ccc(-c2nnc(SCC(=O)N3CCN(c4cc5c(cc4F)c(=O)c(C(=O)O)cn5C4CC4)CC3)o2)cc1OC", "growth": "96.4% (inactive)"}, {"smiles": "Cc1ccc(N(CC(=O)Nc2ccc(S(=O)(=O)NC3CCN(C)CC3)cc2)S(=O)(=O)c2ccc(Cl)cc2)cc1", "growth": "50.3% (inactive)"}, {"smiles": "COC(=O)[C@H](Cc1cn(C)cn1)NC(=O)[C@H](Cc1c[nH]c2ccccc12)NC(=O)Nc1cc(C(F)(F)F)cc(C(F)(F)F)c1", "growth": "-75.7% [100 µM] (active)"}, {"smiles": "CN1CCN(CC#CCNC(=O)[C@]23CCC(C)(C)C[C@H]2C2=CC[C@@H]4[C@@]5(C)Cc6c([nH]c7ccccc67)C(C)(C)[C@@H]5CC[C@@]4(C)[C@]2(C)CC3)CC1", "growth": "91.2% (inactive)"}, {"smiles": "CN1C(=O)CCC(N2C(=O)c3cccc(NCCOCCOCCNC(=O)c4cc5c(o4)C(=O)c4ccccc4C5=O)c3C2=O)C1=O", "note": "(stereo unspecified)", "growth": "-28.3% (active)"}, {"smiles": "CN(C)c1ncnc2c1cnn2C", "growth": "106% (inactive)"}, {"smiles": "CN1CCN(CCCN2c3ccccc3Sc3ccc(Cl)cc32)CC1", "growth": "-0.133% (active) and 70.8% (inactive)"}, {"smiles": "COc1ccc2nc3cc(Cl)ccc3c(NC(=O)CSc3ccc(Cl)cc3)c2c1", "growth": "-81.7% (active)"}, {"smiles": "NC(=O)NC(=O)c1ccc(Cl)cc1", "growth": "117% (inactive)"}, {"smiles": "COc1ccc(CNC(=O)COc2ccc(/C=N/Nc3nc4ccccc4s3)cc2)cc1", "growth": "28.3% (inactive)"}, {"smiles": "CCCCCCCCCCN=C(c1ccc(N(C)C)cc1)c1ccc(N(C)C)cc1", "growth": "-8.69% (active)"}, {"smiles": "O=C(Nc1ccc(Br)cc1F)c1cc(I)ccc1O", "growth": "-1.19% (active)"}, {"smiles": "CCOc1cc(CCNS(=O)(=O)c2ccc(C)cc2)c(C(C)=O)cc1OCC", "growth": "67.1% [100 µM] (inactive)"}, {"smiles": "CCO/C=C1\\SC(=S)N(c2cccc(O)c2)C1=O", "growth": "87.6% (inactive)"}, {"smiles": "Oc1c(I)cc(I)cc1CN(Cc1ccccn1)Cc1ccccn1", "growth": "8.74% (active)"}, {"smiles": "CCCC1=NNC(=O)C1", "growth": "115% (inactive)"}, {"smiles": "Cc1ccc(-n2cc(-c3ccccc3)c3c2N=NN2CCN=C32)cc1", "growth": "103% (inactive)"}, {"smiles": "O=c1ccc2nc(-c3ccccn3)nn(-c3ccccc3)c-2c1", "growth": "-32.1% (active)"}, {"smiles": "COc1ccc2c(c1)CC[C@H](O)/C2=C/c1cc(OC)c(OC)c(OC)c1", "growth": "17.6% (inactive)"}, {"smiles": "COc1ccccc1S(=O)(=O)Nc1ccc2c3c(cc(-c4cnn(C)c4)nc13)C(=O)N2C", "growth": "23.1% (inactive)"}]}]}
